Pf Dd2 inh: blocks in vitro growth of P. falciparum Dd2; P. falciparum Dd2 growth, SYBR Green, 72 h; Potency, µM (highest dose often 28.9 µM), without a hit: at the highest dose activity, negative = inhibition, actives largely listed as inhibitors; 120,000 tested, 4.3% active; AID 1347417; active means well fitted inhibition curve with a large enough effect;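 further: plate controls were DMSO vehicle for no effect and reference drug for full effect; nearly all actives have a fitted effect of over 65% in size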
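Readout: SYBR Green fluorescence, 485 nm excitation, 535 nm emission, after ~16 h lysis at 37C. Before that, Dd2-infected red cells (2.5% hematocrit) grew 72 h with compound, 29 uM top final concentration.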
Starred values were filed as active, the others as inactive; i = inactive; [ ] = dose if it differs, or a comment. Shown is part of a subset that was picked to be rich in hits. Potency means the concentration at half of the fitted maximal effect.

SMILES | Pf Dd2 inh
O=C(CN1CCCc2nc(C3CC3)ncc2C1=O)NCCCn1cccn1 | 2%
CC(C)OCCCNC(=O)CCCn1c(SCC(=O)c2ccc(F)cc2)nc2c(sc3ccccc32)c1=O | -8%
CCc1nc2c(c(-c3ccc(Cl)cc3)n1)CN(CC1CC1)CC2 | 4.5µM*
Cc1cccc(CN2C(=O)CN=C(c3ccccc3)c3ccccc32)c1 | -14%
O=C(CC(c1ccccc1)c1ccccc1Cl)N1CCCC1 (centres undefined) | -10%
CCNC(=O)Cn1c(-c2cccs2)cc2ccccc21 | 10%
COc1ccc2[nH]c3c(c2c1)CCN(C)C31CCN(C(=O)c2cnccc2C)CC1 | i
Fc1ccc(/C=C/CN2CCC(n3cc(C4CCCC4)nn3)CC2)cc1 | i
COc1cc2c(cc1Oc1ccccc1)NC(=O)C21CCN(Cc2ccccn2)CC1 | -12%[44.1 µM]
Cc1nc(-c2cccs2)cc([C@H]2CN3CC[C@H]2C[C@@H]3CO)n1 | 11µM*
Cc1nc(-c2ccc(N(C)C)cc2)cc([C@H]2CN3CC[C@H]2C[C@@H]3CNC(=O)c2ccccc2)n1 | 3.2µM*
COc1ccc(CNC(=O)C2CCN(c3nnc(C)c4c(C)n(-c5ccc(C)cc5)nc34)CC2)cc1 | 7.9µM*
Oc1cccc(-c2cc(C[C@@H]3CC[C@H](O)[C@@H](CNC4CCC4)O3)no2)c1 | 4%[44.1 µM]
CC(=O)Nc1ccc(NC(=O)CC2Sc3ccccc3NC2=O)cc1 (centres undefined) | 16%
COCCOc1ccnc(-c2noc([C@@H]3CCCN3C3CCC3)n2)c1 | i
O=C(Cc1ccccc1)N1CCC(c2n[nH]c(=O)n2Cc2ccc(F)cc2)CC1 | i
Cc1cnc(CCNC(=O)c2n[nH]c(=O)c3ccccc23)n1C1CCC1 | -9%
Cc1cccc(CNC(=O)CN2CC3CC(C2)[C@H]2CCCC(=O)N2C3)c1 (some centres undefined) | -17%
Cc1ccccc1CN1C[C@@H]2[C@H](C1)N(Cc1ccccc1)C(=O)C(C)(C)[S+]2(=O)[O-] | -1%[44.1 µM]
COc1ccc(NC(=O)Cn2cnnn2)c(NC(=O)C(C)C)c1 | 12%
Cc1noc(-c2ccccc2Cl)c1C(=O)NCCCOC(C)C | i
O=C(O)c1ccc(-c2nnc3ccc(NC(=O)C4CCC4)cn23)cc1 | -11%
O=C1NC2(CCCN(Cc3ccc(F)cc3)C2)COc2ccccc21 (centres undefined) | -15%
Cn1ncc2c(C(=O)NCc3ccc(F)cc3)cc(-c3ccc([S+](C)(=O)[O-])cc3)nc21 | -16%
CC(C)CCC(=O)NC1CCN(c2cn[nH]c(=O)c2)CC1 | 1%
SMILES | Pf Dd2 inh
CSc1ccc(-c2nc(CN3CCN(C(C)=O)CC3)c(C)o2)cc1 | -10%
CC(C)Cc1cc(C(=O)N2CC(OCc3ccc(F)cc3)C2)on1 | 2%
CCN1c2cc(C(=O)NCc3ccc(F)cc3Cl)ccc2C(=O)N2CCCCCC21 (centres undefined) | -20%
COc1cccc(-c2cc(-c3nc(C4CC(=O)N(C5CCCCC5)C4)no3)[nH]n2)c1 (centres undefined) | 5µM*
Cc1ccc(C(=O)N[C@H]2CO[C@H]3[C@@H]2OC[C@H]3OC(=O)Nc2ccc(C(C)C)cc2)cc1 | -14%[44.1 µM]
CN1C[C@@H](NC(=O)c2ccc(F)cc2)C[C@H]1c1nc(-c2ccccc2)no1 | 11µM*
Cc1ccc(-n2c(=O)c3cccnc3n2CC(=O)Nc2ccc(C)cc2Cl)cc1 | -8%
COc1ccc(-c2nnc([C@H]3CCN(S(C)(=O)=O)C3)o2)cc1 | 13%[44.1 µM]
N#Cc1ccc(C(=O)Nc2ccc3ncnc(N4CCCCC4)c3c2)cc1 | i
O=C(O)[C@@H]1CN(Cc2ccccc2)C[C@@H]1C(=O)N1CCN(c2ccccn2)CC1 | -8%
CN(C)C(=O)c1cc2cccnn2n1 | 8%[44.1 µM]
O=C(CC1CCOCC1)NCc1cccc(F)c1 | -24%
COc1ccc(-c2nc(C)nc3c2CCN(Cc2ccc(F)cc2)CC3)cc1 | i
N#Cc1ccccc1S(=O)(=O)N[C@H]1CO[C@H]2[C@@H]1OC[C@H]2OC(=O)Nc1ccc(Oc2ccccc2)cc1 | i
CCN1CC(CN(C)Cc2nc(Cc3cccc(F)c3)no2)CC1=O (centres undefined) | 3%
CC(Cn1cccn1)C(=O)N1CCc2[nH]nc(-c3ccc(Cl)cc3)c2C1 (centres undefined) | i
O=C(Cc1c[nH]c2ncc(-c3ccccc3Oc3ccccc3)cc12)NCc1cccnc1 | i
COc1ccccc1C(=O)N1CC2(C1)NC(=O)c1ccccc1O2 | i
C=Cc1ccc(Cn2c(C(=O)O)c(CNCc3ccccc3)c3ccc(C)cc32)cc1 | 7.9µM*
O=C1NCCC[C@@H]1NC(=O)[C@@H]1CN(C(=O)c2cccc(F)c2)CCN1C(=O)C1CCNCC1 | 5%
O[C@@H]1CN(Cc2ccc(-n3cccn3)cc2)CC[C@H]1c1ccc(F)cc1 | 3.5µM*
Cc1cnc(C(=O)N2CCC3(CC2)c2[nH]c4ccccc4c2CCN3C)cn1 | i
CN1C[C@@H](NC(=O)c2cccnc2)C[C@H]1c1nc(-c2cccnc2)no1 | 2%[44.1 µM]
O[C@H]1[C@H](NCC2CCCC2)[C@@H](c2ccccc2)C[C@H]1O | 1.8µM*
O=C1CC2(CCN(Cc3ccccc3)CC2)Oc2ccccc2N1 | -19%
SMILES | Pf Dd2 inh
CCOC(=O)c1ccccc1NC(=O)Cn1c2ncccc2c(=O)n1-c1ccccc1 | i
COc1ccc(CC(=O)N2CC[C@H]3CC(=O)N(CCN4CCNC4=O)CC[C@H]3C2)cc1 | -1%[44.1 µM]
COc1ccc(Cn2c(C(=O)O)c(CNCc3ccco3)c3ccc(C)cc32)cc1 | i
CC(C)Cc1cc(C(=O)NCc2noc(-c3c(F)cccc3F)n2)no1 | -13%
O=C1CC2CCN(Cc3ccc(Cl)cc3)CC2CCN1 (centres undefined) | -6%[44.1 µM]
COc1ccc(OCC(=O)Nc2ccc(Cl)c(-c3nc4ncccc4o3)c2)cc1 | 7.9µM*
COc1ccc(-c2cc([C@H]3CN4CC[C@H]3C[C@@H]4CNC(=O)Nc3ccccc3)n(C)n2)cc1OC | 5.6µM*
O=C(Cc1c[nH]c2ncc(-c3cccnc3)cc12)NC1CC1 | i
COc1cc2c(cc1OC1CCCC1)NC(=O)C21CCN(c2cc(NC3CC3)ncn2)CC1 | -23%
CN(C)c1nccnc1OC1CCN(C(=O)c2ccncc2)C1 (centres undefined) | i
Cc1noc(-c2ccc(C(C)(C)C)cc2)c1C(=O)NCc1ccc(Cl)cc1 | i
O=C(c1ccc(F)cc1)N1CCCC2(CNc3ccccc3[S+](=O)([O-])N2)C1 (centres undefined) | -6%
COc1ccc(CN2CCN(Cc3cc4ccccc4[nH]3)CC2CCO)c(C)c1C (centres undefined) | 8.9µM*
CCC1CCCCN1CCCNC(=O)CCc1cc2cc(OC)ccc2[nH]c1=O (centres undefined) | -20%
COc1cc(C2c3c(oc4cc(C)c(C)cc4c3=O)C(=O)N2CCCN2CCOCC2)ccc1O (centres undefined) | 12%
CC(C)(C)c1cc(C[C@@H]2CC[C@H](O)[C@@H](CN(CC3CC3)CC3CC3)O2)no1 | 4.5µM*
CCOC(=O)C1CCN(C(=O)c2cn3ccnc(-c4ccc(OC)cc4)c3n2)CC1 | i
COCCNC(=O)c1ccc(OC2CCN(Cc3ncc[nH]3)CC2)c(Cl)c1 | -23%
Cc1ccccc1Cn1c(CN2CCC(C(=O)NCCN(C)C)CC2)cc2ccccc21 | 1µM*
COc1cccc(CN2CCOC3(CCN(Cc4ccc(C#N)cc4)CC3)C2=O)c1 | -26%[44.1 µM]
CCN(CC)CCOC(=O)c1ccc(Nc2c3c(nc4ccccc24)CCC3)cc1 | 7.1µM*
CN(C)C(=O)c1ccnc(-c2nnc3ccc(NCCN4CCOCC4)nn23)c1 | 44%[44.1 µM]
COc1ccc(-c2cc(N3CCN(C(=O)c4ccccc4F)CC3)n[nH]2)cc1 | i
C=CCNC(=O)N1CC[C@H]2CC(=O)N(C3CCCCC3)CC[C@H]2C1 | 1%[44.1 µM]

Screens: PubChem BioAssay, National Center for Advancing Translational Sciences (NCATS)
